# Measurements taken from the supplement of paper PMC8728848.
# Only a selection was taken, and the strongest signals are over-represented in it overall.
# B1: PX9961Q-bfa-504-27-504 (Bacteroides fragilis) (protein)
# chain: NDWLDRKPADGIPSEDAITNYNDALTARTGMYDGIQGNSNATSYYGARMFYYGDVRADDMQARTQGMRSSSCYEMLYTVDDAPNMWNIPYNVIRRANRLIEAINEKKVTDATEAQIGKIYSEALVVRALVHFDLVRIYGMPYTADNGASLGVPVIVKPLERNDLPSRNTVAEVYTQVITDLTDAINSGYLAKDQTPGYINEWAAKALLTRVYLTKGDNENALKVAEDIITNSPYKLWTNEEYVNAWYKSNGAHTNEMIFEVVNASNDDWTDRNGIAYLLNENGYADAIVTKSFMNMLSQDPKDVRIGMVLPAQYDKDLQEEYGDAKIFINKFPADKDDVGEMRLNNLPLLRLSEVYLSAAEAAAKLGGHQDKAAKYLNEIVQRANPEAKAISEADATVERIILERRKEMIGEGQRYFDALRNNETIVRYKDEGDKGYHYSLIKESQSFDRTYFRAILPIPVDETNVNPNLRAQQNPGY
# Assays:
# Assay in all cases: glycan array binding signal (z-score within array); higher = stronger binding
# Conditions in all cases: glycan notation: IUPAC condensed, linker removed
# [1] = molecular target: Fuc(a1-2)Gal(b1-3)GlcNAc(b1-2)Man(a1-3)[Fuc(a1-2)Gal(b1-3)GlcNAc(b1-2)Man(a1-6)]Man(b1-4)GlcNAc(b1-4)GlcNAc
# Outline: (§1)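 Glycan array data were curated from 3228 arrays in the Consortium for Functional Glycomics database and kept only where the protein sequence was available. Glycan names were converted to IUPAC-condensed notation, and columns mapping to the same glycan were averaged. The binding signal is a within-array Z-score, averaged across arrays of the same protein sequence at different concentrations or buffers and across linkers. Negative Z-scores can be read as non-binding.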
# [2] = molecular target: Fuc(a1-2)Gal(b1-3)GlcNAc(b1-3)Gal(b1-4)Glc
# Outline: as §1
# [3] = molecular target: Fuc(a1-2)Gal(b1-3)GlcNAc(b1-3)[Gal(b1-4)GlcNAc(b1-6)]Gal(b1-4)Glc
# Outline: as §1
# [4] = molecular target: Fuc(a1-2)Gal(b1-4)Glc
# Outline: as §1
# [5] = molecular target: Fuc(a1-2)Gal(b1-4)GlcNAc(b1-6)GalNAc
# Outline: as §1
# [6] = molecular target: Fuc(a1-2)[Gal(a1-3)]Gal(b1-3)GalNAc
# Outline: as §1
# [7] = molecular target: Fuc(a1-2)[Gal(a1-3)]Gal(b1-4)Glc
# Outline: as §1
# [8] = molecular target: Fuc(a1-2)[Gal(a1-4)]Gal(b1-4)GlcNAc
# Outline: as §1
# [9] = molecular target: Fuc(a1-2)[GalNAc(a1-3)]Gal(b1-4)GlcNAc
# Outline: as §1
# [10] = molecular target: Fuc(a1-3)[Gal(b1-4)]GlcNAc(b1-2)Man(a1-3)[Fuc(a1-3)[Gal(b1-4)]GlcNAc(b1-2)Man(a1-6)]Man(b1-4)GlcNAc(b1-4)GlcNAc
# Outline: as §1
# [11] = molecular target: Fuc(a1-3)[Gal(b1-4)]GlcNAc(b1-6)GalNAc
# Outline: as §1
# [12] = molecular target: Gal(a1-3)Gal(b1-3)GlcNAc(b1-2)Man(a1-3)[Gal(a1-3)Gal(b1-3)GlcNAc(b1-2)Man(a1-6)]Man(b1-4)GlcNAc(b1-4)GlcNAc
# Outline: as §1
# [13] = molecular target: Gal(a1-3)Gal(b1-3)[Fuc(a1-4)]GlcNAc(b1-2)Man(a1-3)[Gal(a1-3)Gal(b1-3)[Fuc(a1-4)]GlcNAc(b1-2)Man(a1-6)]Man(b1-4)GlcNAc(b1-4)GlcNAc
# Outline: as §1
# [14] = molecular target: Gal(a1-4)Gal(b1-3)GlcNAc(b1-2)Man(a1-3)[Gal(a1-4)Gal(b1-3)GlcNAc(b1-2)Man(a1-6)]Man(b1-4)GlcNAc(b1-4)GlcNAc
# Outline: as §1
# [15] = molecular target: Gal(a1-4)Gal(b1-4)Glc
# Outline: as §1
# [16] = molecular target: Gal(b1-3)GlcNAc(b1-2)Man(a1-3)[Gal(b1-3)GlcNAc(b1-2)Man(a1-6)]Man(b1-4)GlcNAc(b1-4)GlcNAc
# Outline: as §1
# [17] = molecular target: Gal(b1-3)GlcNAc(b1-3)Gal(b1-4)[Fuc(a1-3)]GlcNAc(b1-6)[Gal(b1-3)GlcNAc(b1-3)]Gal(b1-4)Glc
# Outline: as §1
# [18] = molecular target: Gal(b1-3)GlcNAc6S
# Outline: as §1
# [19] = molecular target: Gal(b1-4)GlcNAc(b1-2)Man(a1-3)[Man(a1-6)]Man(b1-4)GlcNAc(b1-4)GlcNAc
# Outline: as §1
# [20] = molecular target: Gal(b1-4)GlcNAc(b1-3)Gal(b1-4)GlcNAc(b1-3)Gal(b1-4)GlcNAc(b1-2)Man(a1-3)[Gal(b1-4)GlcNAc(b1-3)Gal(b1-4)GlcNAc(b1-3)Gal(b1-4)GlcNAc(b1-2)Man(a1-6)]Man(b1-4)GlcNAc(b1-4)GlcNAc
# Outline: as §1
# [21] = molecular target: Gal(b1-4)GlcNAc(b1-3)Gal(b1-4)GlcNAc(b1-3)Gal(b1-4)GlcNAc(b1-3)Gal(b1-4)GlcNAc(b1-2)Man(a1-3)[Gal(b1-4)GlcNAc(b1-3)Gal(b1-4)GlcNAc(b1-3)Gal(b1-4)GlcNAc(b1-3)Gal(b1-4)GlcNAc(b1-2)Man(a1-6)]Man(b1-4)GlcNAc(b1-4)GlcNAc
# Outline: as §1
# [22] = molecular target: Gal(b1-4)GlcNAc(b1-3)Gal(b1-4)GlcNAc(b1-3)Gal(b1-4)GlcNAc(b1-3)Gal(b1-4)GlcNAc(b1-3)Gal(b1-4)GlcNAc(b1-2)Man(a1-3)[Gal(b1-4)GlcNAc(b1-3)Gal(b1-4)GlcNAc(b1-3)Gal(b1-4)GlcNAc(b1-3)Gal(b1-4)GlcNAc(b1-3)Gal(b1-4)GlcNAc(b1-2)Man(a1-6)]Man(b1-4)GlcNAc(b1-4)GlcNAc
# Outline: as §1
# [23] = molecular target: Gal(b1-4)GlcNAc(b1-3)Gal(b1-4)[Fuc(a1-3)]GlcNAc(b1-3)Gal(b1-4)[Fuc(a1-3)]GlcNAc
# Outline: as §1
# [24] = molecular target: Gal(b1-4)GlcNAc(b1-6)GalNAc
# Outline: as §1
# [25] = molecular target: Gal3S(b1-3)GlcNAc
# Outline: as §1
# [26] = molecular target: Gal6S(b1-4)Glc6S
# Outline: as §1
# [27] = molecular target: Gal6S(b1-4)GlcNAc
# Outline: as §1
# [28] = molecular target: GalNAc(b1-4)Gal(b1-4)Glc
# Outline: as §1
# [29] = molecular target: Glc(a1-6)Glc(a1-6)Glc(a1-6)Glc
# Outline: as §1
# [30] = molecular target: Glc(b1-4)Glc
# Outline: as §1
binder,measurement,setting,value
B1,glycan array binding signal (z-score),[1],2.69
same,glycan array binding signal (z-score),[2],0.015
same,glycan array binding signal (z-score),[3],-0.322
same,glycan array binding signal (z-score),[4],-0.701
same,glycan array binding signal (z-score),[5],0.145
same,glycan array binding signal (z-score),[6],0.904
same,glycan array binding signal (z-score),[7],0.106
same,glycan array binding signal (z-score),[8],1.12
same,glycan array binding signal (z-score),[9],-0.704
same,glycan array binding signal (z-score),[10],0.155
same,glycan array binding signal (z-score),[11],4.03
same,glycan array binding signal (z-score),[12],0.772
same,glycan array binding signal (z-score),[13],8.13
same,glycan array binding signal (z-score),[14],2.6
same,glycan array binding signal (z-score),[15],0.623
same,glycan array binding signal (z-score),[16],3.77
same,glycan array binding signal (z-score),[17],12.8
same,glycan array binding signal (z-score),[18],-0.822
same,glycan array binding signal (z-score),[19],-0.622
same,glycan array binding signal (z-score),[20],2.45
same,glycan array binding signal (z-score),[21],2.49
same,glycan array binding signal (z-score),[22],0.85
same,glycan array binding signal (z-score),[23],-0.284
same,glycan array binding signal (z-score),[24],0.056
same,glycan array binding signal (z-score),[25],-0.053
same,glycan array binding signal (z-score),[26],-0.063
same,glycan array binding signal (z-score),[27],-0.679
same,glycan array binding signal (z-score),[28],0.821
same,glycan array binding signal (z-score),[29],-0.611
same,glycan array binding signal (z-score),[30],-0.009
